Measured values taken from article PMC5540273 (PLoS ONE, 2017).

Key:
Conditions in all cases: concentration: 1 μM,replicates: in singlicate; n = 1
CDC2L2 = test system: CDC2L2
CDC2L5 = test system: T1, CDC2L5
T1 construct: gene CDK13

CDK11 = test system: T2, CDK11
T2 construct: gene CDK19

CDK2 = test system: CDK2
CDK3 = test system: CDK3
CDK4-cyclinD1 = test system: CDK4-cyclinD1
CDK4-cyclinD3 = test system: CDK4-cyclinD3
CDK4 = test system: CDK4
CDK5 = test system: CDK5
CDK7 = test system: CDK7
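Further: KINOMEscan kinase panel screen.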

Compound | %Inh (CDC2L2) [%] | %Inh (CDC2L5) [%] | %Inh (CDK11) [%] | %Inh (CDK2) [%] | %Inh (CDK3) [%] | %Inh (CDK4-cyclinD1) [%] | %Inh (CDK4-cyclinD3) [%] | %Inh (CDK4) [%] | %Inh (CDK5) [%] | %Inh (CDK7) [%]
Cl.c1ccc(Oc2ccc(Nc3ccnc4cc(-c5ccc(CN6CCNCC6)o5)ccc34)cc2)nc1 [GW567142] | 16 | 0 | 10 | 0 | 0 | 0 | 0 | 14 | 0 | 52
COc1ccc(Nc2nccc(N3CCC(NC(=O)c4cccc(C#N)c4)C3)n2)cc1 (stereo not shown) [GSK1379730] | 0 | 0 | 4 | 0 | 26 | 34 | 0 | 36 | 7 | 0
CSc1nccc(-c2c(-c3ccc(F)cc3)ncn2CCCN2CCOCC2)n1.Cl [SB-217146] | 0 | 0 | 0 | 0 | 0 | 0 | 0 | 16 | 0 | 12
CC(C)S(=O)(=O)N1CCN(Cc2ccc3c(c2)nc(NC(=O)c2ccsc2)n3C[C@H](O)c2ccccc2)CC1 [GW635815] | 4 | 0 | 6 | 0 | 25 | 0 | 0 | 42 | 0 | 8
CC(=O)Nc1nc2cnc(Nc3cc(NC(=O)c4cccc(CC(C)(C)C#N)c4)ccc3C)nc2s1 | 16 | 66 | 79 | 15 | 0 | 1 | 15 | 45 | 14 | 36
O=C(NCC1CC1)c1ccc(-c2cc(C(=O)NC3CC3)ccc2F)cc1 [GW810445] | 0 | 7 | 32 | 0 | 7 | 0 | 0 | 1 | 0 | 0
CN(c1ccccc1CNc1nc(Nc2ccc3c(c2)CC(=O)N3)ncc1C(F)(F)F)S(C)(=O)=O | 0 | 0 | 0 | 58 | 55 | 0 | 34 | 0 | 83 | 67
